Experiment [1] in a line: Cell Viability - LYMP2-025 (AID 976).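 Also: series mostly up to about 92 µM; plate controls were DMSO only for no effect and tetraoctylammonium bromide control for full effect.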 The procedure, abridged:
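Luminescent ATP readout after 24 hr treatment of a human lymphoblastoid line (LYMP2-025, 2500 cells/well, 37 C). Reagent developed 30 min at room temperature; AC50 fitted with the Hill equation.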

The nature of experiment [2]: Cell Viability - LYMP2-002 (AID 977).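 Also: series mostly up to about 92 µM; compound exposure lasted 24 h at 37 °C; plate controls were DMSO only for no effect and 92 µM tetraoctylammonium bromide for full effect.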 The procedure, abridged: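 In this qHTS viability screen, 2500 human lymphoblastoid cells per well receive compound for 24 hr at 37 C, and luciferase-based ATP luminescence gives the viability signal. Tetraoctylammonium bromide serves as positive control.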
Experiment [3] in a line: Cell Viability - LYMP2-006 (AID 978). Also: series mostly up to about 92 µM; % is scaled to controls: 0 for no effect and ±100 for the full control effect; nearly all actives have a fitted effect of over 60% in size. The procedure, abridged:
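Potency values are Hill-fit AC50s for decreases in intracellular ATP (CellTiter-Glo luminescence). LYMP2-006 lymphoblastoid cells, 2500 per well, were exposed to compound in complete culture medium for 24 hr at 37 C.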

The nature of experiment [4]: Cell Viability - LYMP2-007 (AID 979).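 Also: cells exposed to compound for 24 h before reading; 0% = DMSO only and the negative end = 92 µM tetraoctylammonium bromide; nearly all actives have a fitted effect of over 60% in size.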 The procedure, abridged:
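Measured via luciferase-based ATP quantitation: lymphoblastoid cells, 24 hr compound exposure at 37 C, AC50 from Hill fits.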

The nature of experiment [5]: Cell Viability - LYMP2-008 (AID 980). Also: % is scaled to controls: 0 for no effect and ±100 for the full control effect; nearly all actives have a fitted effect of over 60% in size. The procedure, abridged:
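Measured: ATP-dependent luminescence, proportional to viable cell number, in human lymphoblastoid cells treated 24 hr with compound in complete culture medium. Values are AC50s from Hill-equation modelling of qHTS titrations.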

A short description of experiment [6]: Cell Viability - LYMP2-024 (AID 988).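 Also: plate controls were DMSO only for no effect and 92 µM tetraoctylammonium bromide for full effect; nearly all actives have a fitted effect of over 60% in size.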 The procedure, abridged: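 Cells at 2500 per well received compound for 24 hr after a 5 hr settling period. Viability was scored by CellTiter-Glo luminescence, with AC50 from Hill fits.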
Experiment [7] in a line: Cell Viability - LYMP2-026 (AID 989). Also: % is scaled to controls: 0 for no effect and ±100 for the full control effect; nearly all actives have a fitted effect of over 50% in size. The procedure, abridged: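 Acute toxicity screen in complete culture medium, with 24 hr compound exposure at 37 C. Viability read as cellular ATP via luciferase reaction, with tetraoctylammonium bromide (6.4pM to 92 uM) as positive control.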
Experiment [8] can be described thus: Cell Viability - LYMP1-002 - Assay at 24 hr (AID 993). Also: % is scaled to controls: 0 for no effect and ±100 for the full control effect. The procedure, abridged: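 Viability was judged from intracellular ATP using a luciferase read-out, following a 24-hour compound incubation at 37 C of lymphoblastoid cells seeded at 2500 per well. Concentration-response data were fitted to the Hill equation for AC50.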
Experiment [9] is described as follows: Cell Viability - LYMP1-002 - Assay at 40 hr (AID 994). The procedure, abridged:
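Concentration-dependent ATP loss after 40 hr treatment at 37 C defined toxicity; AC50 values were obtained by fitting the standard Hill equation.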

A short description of experiment [10]: qHTS Assay for Identification of Small Molecule Inducers of Hypoxia Response (AID 2120; active = well fitted curve in the direction sought with a large enough effect in the signal ratio, with a control signal flat, not every such curve was filed as active; the % refers to the signal ratio; also: 0% is about no effect). The procedure, abridged:
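HRE-bla ME-180, 2500 cells/well, 0.5% dialyzed FBS medium; cpd titration, 17 h 37 degrees C; CCF4 2.5 h RT; Ex 405, Em 460/530 ratio -> %Activity, AC50.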
(Quantitative high-throughput screening tests each substance at several concentrations.)

Experiment [11] has as its target Estrogen receptor (Homo sapiens) (UniProt P03372). Description: qHTS assay for small molecule antagonists of estrogen receptor alpha signaling (AID 588513; active = well fitted curve in the direction sought with a large enough effect in the signal ratio, with a control signal flat, not every such curve was filed as active; the % refers to the signal ratio; also: % is scaled to controls: 0 for no effect and ±100 for the full control effect). The procedure, abridged: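 Antagonist mode: inhibition of 0.5 nM 17-beta-estradiol-driven beta-lactamase reporter in HEK 293 ER-alpha-UAS-bla cells, 18 h at 37C, CCF4 readout after 2 h at RT. Normalised to estradiol and DMSO; titration fitted to Hill.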

Experiment [12] has as its target Bile acid receptor (Homo sapiens) (UniProt Q96RI1). Nature of the experiment: qHTS assay for small molecule antagonists of farnesoid X receptor signaling (AID 588526; calls by dose curve; also: % is scaled to controls: 0 for no effect and ±100 for the full control effect). The procedure, abridged: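 Concentration-response titrations were fitted to the Hill equation for half-maximal inhibition and maximal response, with data normalised to 50 uM chenodeoxycholic acid and DMSO control wells. Cells: FXR-UAS-bla HEK293T, dialyzed FBS.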

For experiment [13] the target is unchanged. Nature of the experiment: qHTS assay for small molecule agonists of farnesoid X receptor signaling (AID 588527; calls by dose curve;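 also: series mostly up to about 77 µM; 0% = vehicle basal and 100% = reference agonist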). Conditions: HEK293T FXR-UAS-bla, beta-lactamase ratio, 16 h; activation: stronger effect = higher value. The procedure, abridged: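 Agonist-mode beta-lactamase reporter in GeneBLAzer FXR-UAS-bla HEK293T cells, titration up to 92 uM, 16 h exposure at 37 C, CCF4 fluorescence. Response scaled to DMSO (0%) and 100 uM chenodeoxycholic acid (100%), then Hill-fitted for EC50 and efficacy.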

Experiment [14] deals with Glucocorticoid receptor (Homo sapiens) (UniProt P04150). Nature of the experiment: qHTS assay for small molecule agonists of glucocorticoid receptor signaling (AID 588532; active = well fitted curve in the direction sought with a large enough effect in the signal ratio, with a control signal flat; the % refers to the signal ratio;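 also: 100% = dexamethasone at 0.1 µM and 0% = DMSO only wells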). The following applies: HeLa MMTV-bla, beta-lactamase ratio, agonist, 18 h; stronger effect = higher value; percent of dexamethasone control, DMSO zero. The procedure, abridged:
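Titration series, up to 92 uM, applied to GRE-bla HeLa cells for 18 h at 37 C. Detection by CCF4 FRET substrate after 2 h at RT.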

Experiment [15] shares this target. Description: qHTS assay for small molecule antagonists of glucocorticoid receptor signaling (AID 588533; active = well fitted inhibition curve with a large enough effect in the signal ratio, with a control signal flat, not every such curve was filed as active; the % refers to the signal ratio;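 also: cells stimulated with 2 nM dexamethasone as agonist; % is scaled to controls: 0 for no effect and ±100 for the full control effect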). The procedure, abridged:
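Antagonist-mode qHTS: compound titrations added to GRE-bla HeLa cells, then dexamethasone 2 nM final; 18 h, 37 C. CCF4 FRET fluorescence normalized to dexamethasone and DMSO; IC50 from Hill fit.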

In experiment [16] the target is Peroxisome proliferator-activated receptor gamma (Homo sapiens) (UniProt P37231). Nature of the experiment: qHTS assay for small molecule agonists of peroxisome proliferator-activated receptor gamma signaling (AID 588536; active = well fitted curve in the direction sought with a large enough effect in the signal ratio, with a control signal flat, not every such curve was filed as active; the % refers to the signal ratio;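 also: 0% = DMSO basal wells and 100% = rosiglitazone at 2 µM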). The procedure, abridged: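 This is an agonist-mode beta-lactamase reporter assay in HEK293 PPAR-gamma-UAS-bla cells with 1% charcoal/dextran FBS. Compound titrations ran 16 h at 37 C before CCF4 detection. EC50 and efficacy are Hill fits scaled to 2 uM rosiglitazone (100%) and DMSO basal.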

Experiment [17] has the same target. Nature of the experiment: qHTS assay for small molecule antagonists of peroxisome proliferator-activated receptor gamma signaling (AID 588537; active = well fitted inhibition curve with a large enough effect in the signal ratio, with a control signal flat, not every such curve was filed as active; the % refers to the signal ratio;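 also: reporter cells co-stimulated with 50 nM rosiglitazone agonist during compound treatment; % of control where 0% means no effect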). The procedure, abridged: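 HEK293 cells, PPAR-gamma-UAS-bla, 3000/well. Pre-incubation 6-6.5 h, 37 C. Compound titration with rosiglitazone 50 nM final, 16 h. CCF4 dye, 2 h RT, dual-emission fluorescence.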
Experiment [18] in a line: qHTS assay for small molecule agonists of retinoid X receptor alpha signaling (AID 588544; calls by dose curve;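 as to activation: 0% = DMSO basal wells and 100% = reference agonist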). Conditions: HEK293T RXRa-UAS-bla, beta-lactamase reporter, 18 h; 530 nm emission.
The target in experiment [19] is Retinoic acid receptor RXR-alpha (Homo sapiens) (UniProt P19793). The experiment is described as above.
Experiment [20] addresses Thyroid hormone receptor beta (Homo sapiens) (UniProt P10828). Nature of the experiment: qHTS assay for small molecule agonists of thyroid hormone receptor beta signaling (AID 588545; calls by dose curve). The procedure, abridged: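 Cells (2500/well) were seeded, incubated 4 hrs at 37 C, dosed with a compound series, incubated 18 hrs, loaded with CCF4 dye for 2 hrs at RT, then read for fluorescence. Data were scaled between DMSO (0%) and 10 nM T3 (100%).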

Experiment [21] is described as follows: qHTS assay for small molecule antagonists of retinoid X receptor alpha signaling (AID 588546; active = well fitted inhibition curve with a large enough effect in the signal ratio, with a control signal flat, not every such curve was filed as active; the % refers to the signal ratio). The following applies: HEK293T RXRa-UAS-bla, beta-lactamase ratio, antagonist mode; measured here: W530 green channel, cytotoxicity proxy. The procedure, abridged:
(§1)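 Beta-lactamase reporter inhibition, read as CCF4 fluorescence ratio (ex 405, em 460/530 nm) after 2 h at RT. HEK293T UAS-bla cells, 2500/well, were stimulated with 9-cis-RA at 500 or 100 nM final alongside test compound for 18 h at 37 C.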

Experiment [22] concerns the target Retinoic acid receptor RXR-alpha (Homo sapiens) (UniProt P19793). The description is as above. Conditions: HEK293T RXRa-UAS-bla, beta-lactamase ratio, antagonist mode. The procedure, abridged: as §1

These results are taken from PubChem BioAssay (NCATS).

Results filed as inconclusive are left out. Calls of active or inactive are those of the source. Unless noted, calls follow the shape of the dose curve; as a rule, active = well fitted cell-killing curve with a large enough effect; inconclusive = small, poorly fitted or top-dose-only effect; inactive = flat fitted curve, though single readings scatter.

Glucocorticoid receptor (Homo sapiens), sequence (P04150 whole entry, looked up): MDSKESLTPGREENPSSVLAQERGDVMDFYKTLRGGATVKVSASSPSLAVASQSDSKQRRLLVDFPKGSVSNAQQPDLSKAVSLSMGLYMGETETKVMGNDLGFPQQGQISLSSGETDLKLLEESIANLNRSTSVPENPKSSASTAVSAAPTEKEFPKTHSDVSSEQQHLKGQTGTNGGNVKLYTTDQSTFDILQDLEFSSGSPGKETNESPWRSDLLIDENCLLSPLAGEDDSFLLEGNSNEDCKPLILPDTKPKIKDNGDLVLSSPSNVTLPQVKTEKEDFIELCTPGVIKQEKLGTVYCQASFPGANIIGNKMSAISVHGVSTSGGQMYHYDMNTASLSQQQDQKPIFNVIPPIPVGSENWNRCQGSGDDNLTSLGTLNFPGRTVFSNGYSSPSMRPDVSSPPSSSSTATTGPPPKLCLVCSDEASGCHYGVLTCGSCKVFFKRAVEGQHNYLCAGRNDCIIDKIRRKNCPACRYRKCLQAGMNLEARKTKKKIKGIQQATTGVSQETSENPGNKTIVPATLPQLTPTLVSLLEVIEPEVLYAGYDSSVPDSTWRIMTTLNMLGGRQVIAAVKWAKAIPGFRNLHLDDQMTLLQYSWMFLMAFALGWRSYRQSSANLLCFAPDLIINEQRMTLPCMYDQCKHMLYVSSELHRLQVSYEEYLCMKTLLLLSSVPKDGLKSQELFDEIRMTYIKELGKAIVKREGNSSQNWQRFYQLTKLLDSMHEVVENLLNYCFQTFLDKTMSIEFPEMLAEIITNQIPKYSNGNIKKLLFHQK
Bile acid receptor (Homo sapiens), sequence (Q96RI1 whole entry, looked up): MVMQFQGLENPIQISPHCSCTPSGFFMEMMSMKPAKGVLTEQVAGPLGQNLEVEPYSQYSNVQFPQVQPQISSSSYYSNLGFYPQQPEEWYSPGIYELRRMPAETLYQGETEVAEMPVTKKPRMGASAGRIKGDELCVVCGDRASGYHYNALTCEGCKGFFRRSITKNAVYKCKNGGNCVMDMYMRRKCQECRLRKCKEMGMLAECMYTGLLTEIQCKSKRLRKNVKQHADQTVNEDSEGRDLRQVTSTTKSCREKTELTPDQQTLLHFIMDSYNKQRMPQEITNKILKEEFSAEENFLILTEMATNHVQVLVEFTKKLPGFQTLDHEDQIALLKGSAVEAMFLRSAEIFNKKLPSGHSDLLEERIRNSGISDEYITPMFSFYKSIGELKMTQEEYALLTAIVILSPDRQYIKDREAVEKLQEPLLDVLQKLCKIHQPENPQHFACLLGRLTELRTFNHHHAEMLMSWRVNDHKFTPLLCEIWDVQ
Peroxisome proliferator-activated receptor gamma (Homo sapiens), sequence (P37231 whole entry, looked up): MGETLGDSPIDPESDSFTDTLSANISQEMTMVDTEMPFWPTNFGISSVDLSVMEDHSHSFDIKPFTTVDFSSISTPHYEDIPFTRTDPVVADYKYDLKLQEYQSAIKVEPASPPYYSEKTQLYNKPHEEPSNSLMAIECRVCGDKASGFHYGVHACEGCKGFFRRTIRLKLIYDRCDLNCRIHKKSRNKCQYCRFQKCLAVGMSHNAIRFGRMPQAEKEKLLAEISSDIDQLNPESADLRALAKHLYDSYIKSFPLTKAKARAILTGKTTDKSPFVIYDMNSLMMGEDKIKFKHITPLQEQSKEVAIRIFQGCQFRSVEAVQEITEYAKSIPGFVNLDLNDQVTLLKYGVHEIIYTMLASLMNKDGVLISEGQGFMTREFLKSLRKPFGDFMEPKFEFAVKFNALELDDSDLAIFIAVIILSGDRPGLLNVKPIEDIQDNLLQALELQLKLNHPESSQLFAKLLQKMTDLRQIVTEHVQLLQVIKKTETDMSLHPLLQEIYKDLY
Retinoic acid receptor RXR-alpha (Homo sapiens), sequence (P19793 whole entry, looked up): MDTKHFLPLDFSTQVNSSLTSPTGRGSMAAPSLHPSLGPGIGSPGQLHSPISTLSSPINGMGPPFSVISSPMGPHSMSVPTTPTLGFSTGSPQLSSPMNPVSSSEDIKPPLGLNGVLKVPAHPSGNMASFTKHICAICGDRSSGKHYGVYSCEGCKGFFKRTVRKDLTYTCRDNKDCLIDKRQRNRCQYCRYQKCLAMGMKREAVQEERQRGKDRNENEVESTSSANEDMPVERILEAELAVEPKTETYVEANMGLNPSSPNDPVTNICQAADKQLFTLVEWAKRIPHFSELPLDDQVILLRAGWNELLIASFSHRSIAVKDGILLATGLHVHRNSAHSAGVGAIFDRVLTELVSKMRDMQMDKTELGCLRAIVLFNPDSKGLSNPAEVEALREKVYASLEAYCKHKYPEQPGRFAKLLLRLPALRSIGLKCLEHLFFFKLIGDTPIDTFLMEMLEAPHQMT
Thyroid hormone receptor beta (Homo sapiens), sequence (P10828 whole entry, looked up): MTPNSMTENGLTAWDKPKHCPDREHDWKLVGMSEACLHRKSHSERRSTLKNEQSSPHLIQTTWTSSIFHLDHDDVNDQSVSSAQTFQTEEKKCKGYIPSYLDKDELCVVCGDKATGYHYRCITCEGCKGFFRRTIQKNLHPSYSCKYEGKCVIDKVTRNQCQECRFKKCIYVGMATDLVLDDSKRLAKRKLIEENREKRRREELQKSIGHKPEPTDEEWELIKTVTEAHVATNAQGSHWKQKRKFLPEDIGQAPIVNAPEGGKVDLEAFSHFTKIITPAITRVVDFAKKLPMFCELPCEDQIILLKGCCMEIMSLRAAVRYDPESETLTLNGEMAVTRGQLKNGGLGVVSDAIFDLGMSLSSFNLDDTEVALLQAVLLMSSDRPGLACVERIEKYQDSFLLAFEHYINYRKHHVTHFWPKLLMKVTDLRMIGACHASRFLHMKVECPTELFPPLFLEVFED
Estrogen receptor (Homo sapiens), sequence (P03372 whole entry, looked up): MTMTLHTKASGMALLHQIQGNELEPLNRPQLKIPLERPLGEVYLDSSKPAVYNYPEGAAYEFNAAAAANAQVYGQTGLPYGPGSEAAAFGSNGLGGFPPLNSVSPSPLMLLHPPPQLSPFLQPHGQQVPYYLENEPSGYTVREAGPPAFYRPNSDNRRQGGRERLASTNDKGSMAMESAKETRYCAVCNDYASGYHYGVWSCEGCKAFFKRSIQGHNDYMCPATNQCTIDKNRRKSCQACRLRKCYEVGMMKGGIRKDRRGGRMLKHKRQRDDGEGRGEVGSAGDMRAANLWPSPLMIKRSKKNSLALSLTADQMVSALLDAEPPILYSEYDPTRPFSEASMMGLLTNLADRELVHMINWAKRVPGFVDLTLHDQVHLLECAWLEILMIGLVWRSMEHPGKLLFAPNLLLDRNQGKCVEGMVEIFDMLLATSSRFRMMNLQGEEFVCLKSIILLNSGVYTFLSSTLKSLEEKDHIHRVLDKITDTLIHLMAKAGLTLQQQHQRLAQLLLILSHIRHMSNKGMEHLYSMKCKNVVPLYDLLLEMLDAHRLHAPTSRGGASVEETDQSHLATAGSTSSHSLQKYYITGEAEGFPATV

In the case of `CC(C)COC(=O)c1ccccc1C(=O)OCC(C)C`, the compound was called inactive in [1], in experiment [2], in [3], in [4], in experiment [5] and in experiment [6]. The compound was called inactive in experiment [7], in [8], in [10], in experiment [16] and in [19]. The Potency entry in [9], in experiment [11], in experiment [12], in [15], in experiment [17] and in experiment [20] was “inactive” throughout. The values for the activation in [13] and in experiment [14] were -1.69% (inactive) and -1.08% (inactive), respectively. Further, the max response was -12.5% in experiment [18], -12.2% in experiment [21] and 12.8% (inactive) in experiment [22].
